In PubChem BioAssay AID1030 (National Center for Advancing Translational Sciences (NCATS), 2008):
Out of some 220,000 compounds screened, about 16,000 (7.3%) were called active. Roughly 25% stayed inconclusive and do not appear here. What follows is part of a selection rich in actives, with near analogues and random picks from the rest. Entries that show only a call come without a potency. Unmarked numbers belong to inactive results. Calls come from the whole dose curve; as a rule, active = well fitted inhibition curve with a large enough effect (not every such curve was filed as active); inconclusive = small, poorly fitted or top-dose-only effect, or another doubt; inactive = no such curve, though single readings can be large or run the other way.

What follows are molecules tested against Aldehyde dehydrogenase 1A1 (Homo sapiens) (UniProt P00352) (assay: qHTS Assay for Inhibitors of Aldehyde Dehydrogenase 1 (ALDH1A1)). Conditions: Purified ALDH1A1, NADH fluorescence, propionaldehyde substrate; series mostly up to 75.3 µM.
Aldehyde dehydrogenase 1A1 (Homo sapiens), sequence (P00352 whole entry, looked up): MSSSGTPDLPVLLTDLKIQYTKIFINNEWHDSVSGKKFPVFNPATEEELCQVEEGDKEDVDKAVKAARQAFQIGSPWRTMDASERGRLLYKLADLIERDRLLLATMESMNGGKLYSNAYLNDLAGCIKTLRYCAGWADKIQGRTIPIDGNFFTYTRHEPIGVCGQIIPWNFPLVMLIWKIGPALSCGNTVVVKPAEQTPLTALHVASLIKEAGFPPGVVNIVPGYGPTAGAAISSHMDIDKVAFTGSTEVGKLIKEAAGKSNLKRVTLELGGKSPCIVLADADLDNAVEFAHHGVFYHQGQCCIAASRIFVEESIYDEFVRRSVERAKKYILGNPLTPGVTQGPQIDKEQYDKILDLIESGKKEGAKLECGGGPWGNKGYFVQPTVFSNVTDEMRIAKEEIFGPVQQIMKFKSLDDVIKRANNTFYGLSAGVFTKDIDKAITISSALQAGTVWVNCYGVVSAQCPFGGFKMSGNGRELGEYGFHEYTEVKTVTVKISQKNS
Potency is the fitted concentration of half-maximal effect.

| Compound | Potency | activity, negative = inhibition |
| --- | --- | --- |
| Cc1nc2cnc(Nc3ccccc3)nc2n(Cc2ccc(F)cc2)c1=O | inactive | – |
| CN(C)c1ccc(/C=N/NC(=O)c2ccc(Cn3cc(Br)cn3)o2)cc1 | 17.8 µM (active) | – |
| O=C(NN1C(=O)C2C3C=CC(C3)C2C1=O)c1ccco1 (configuration not stated) | inactive | – |
| COc1ccc(CNC(=O)CCCn2nc(C)c([N+](=O)[O-])c2C)cc1 | 12.6 µM (active) | – |
| COc1ccc(N2CCN(CCCNC(=O)C3CCN(S(=O)(=O)N4CCOCC4)CC3)CC2)cc1 | inactive | – |
| CCCCN1CCNC1=S | inactive | – |
| Cc1ccc(SC(CC(=O)c2ccc(C(C)(C)C)cc2)C(=O)O)cc1 (configuration not stated) | 0.199 µM (active) | – |
| O=C(Cc1ccc(F)cc1)N1CCN=C1SCc1cccc([N+](=O)[O-])c1 | inactive | – |
| CCOC(=O)C1=C(C)c2ccccc2OC1C(=O)OCC (configuration not stated) | inactive | – |
| O=C(Nc1cccc(Cl)c1)OCc1ccccn1 | inactive | – |
| COc1ccc(-n2c(SCC(=O)Nc3sc4c(c3C#N)CCCC4)nnc2-c2ccc(O)cc2)cc1 | inactive | – |
| O=C(Nc1ccc(CSc2ccccc2)cc1)c1ccc(CN2CCOCC2)cc1 | inactive | – |
| O=C(c1cccc([N+](=O)[O-])c1)N1CCN(C(=O)c2ccco2)CC1 | inactive | – |
| CC(C)(C)c1cc(CN2CCN(CCC#N)CC2)cc(C(C)(C)C)c1O | 7.08 µM (active) | – |
| OC(COc1cccc(OCC(O)CN2CCCC2)c1)CN1CCCC1 (configuration not stated) | inactive | – |
| CC(C)(C)NC(=O)c1cc(NC(=O)c2ccco2)cc(NC(=O)c2ccco2)c1 | inactive | – |
| COc1ccc2c(CC(=O)OCC(=O)NC(N)=O)coc2c1 | inactive | – |
| COc1ccc(N2CCN(C(=O)CSc3nc4cc(OC)c(OC)cc4cc3C#N)CC2)cc1 | 14.1 µM (active) | – |
| COCCn1c(C)cc(C(=O)CSc2nc3ccccc3c(=O)n2C(C)COC)c1C (configuration not stated) | inactive | – |
| CCCCNC(=O)CSc1nc2n[nH]c(C)c2c(=N)n1-c1cccc(Cl)c1C | inactive | – |
| CC(=O)c1sc(NC(=O)CCCOc2ccccc2C)nc1C | inactive | – |
| CS(=O)(=O)N(CC(=O)N/N=C/c1ccccn1)c1ccc(Oc2ccccc2)cc1 | inactive | – |
| CCCCN(CC)CCNC(=O)CCNC(=O)Cn1ccc2ccccc2c1=O | inactive | – |
| CC(CCn1cccn1)NC(=O)CCc1nnc(CCc2ccccc2)o1 (configuration not stated) | inactive | – |

| Compound | Potency | activity, negative = inhibition |
| --- | --- | --- |
| O=C(COc1ccccc1)NCc1ccc2c(c1)OCO2 | inactive | – |
| CCCNS(=O)(=O)c1ccc2c(c1)CCCN2C(C)=O | 22.4 µM (active) | – |
| N#Cc1c(C(F)(F)F)cc(-c2ccc(Cl)cc2)nc1SCC(=O)O | inactive | – |
| Cc1cc(C(C)(C)C)cc(C)c1N | inactive | – |
| COc1cccc(Cn2c(=O)c(-c3cc(F)cc(F)c3)nc3cnc(OC)nc32)c1 | inactive | – |
| CSc1sc(C(=O)NNC(=O)c2ccc(Cl)cc2)c2c1C=CCC2 | inactive | – |
| CCC1C/C(=C/c2cccs2)C(=O)/C(=C/c2cccs2)C1 (configuration not stated) | inactive | – |
| COC(=O)c1cc2n(n1)CCCNC2=O | inactive | – |
| CCCCNCc1ccc(SC)cc1 | inactive | – |
| O=C(COC(=O)CNC(=O)c1ccccc1F)NCC(F)(F)F | inactive | – |
| COc1ccc(-c2nc3c(c4c2C[C@H](c2ccccc2)OC4)CN(S(=O)(=O)c2c(C)noc2C)CC3)c(C)c1 | 0.447 µM (active) | – |
| COc1ccc(NC(=O)COC(=O)c2ccncc2)c(OC)c1 | inactive | – |
| Cc1nn(CC(=O)Nc2ccc(C#N)cc2)c(C)c1[N+](=O)[O-] | inactive | – |
| CCN(CC)C(=O)CS(=O)CC(=O)Nc1cc(OCCOC)c(Cl)cc1Cl (configuration not stated) | inactive | – |
| Cc1cc(C)cc(OCC(=O)Nc2nc3ccc([N+](=O)[O-])cc3s2)c1 | inactive | – |
| O=C(C1=C[C@H](C2CC2)C[C@H](OCc2ccc(CO)cc2)O1)N1CCN(Cc2ccccc2)CC1 | inactive | – |
| CC(C)(C)NC(=O)CSC(=Nc1ccccc1F)NC#N | 1.26 µM (active) | – |
| Cc1ccccc1CC1(CO)CCCN(Cc2ccc3c(c2)OCCO3)C1 (configuration not stated) | inactive | – |
| CCNC(=O)N1c2ccccc2Sc2ccccc21 | inactive | – |
| Cc1ccc(-c2csc(NNC(=O)c3ccccc3)n2)cc1 | inactive | – |
| COc1ccc(-c2cc(C(=O)NCc3ccco3)no2)cc1OC | inactive | – |
| C=CCNc1nc(Nc2ccc(Cl)cc2)nc(OC)n1 | inactive | – |
| Cc1noc(C)c1S(=O)(=O)Nc1ccc(C(=O)N2CCN(c3ccc(F)cc3)CC2)cc1 | inactive | – |
| CS(=O)(=O)N(CC(=O)N1CCCC1)Cc1ccccc1 | inactive | – |

| Compound | Potency | activity, negative = inhibition |
| --- | --- | --- |
| CCOc1cc(C(=S)N2CCOCC2)ccc1O | 8.91 µM (active) | – |
| COc1ccc(C(=O)CSc2nnc(COc3ccccc3)n2Cc2ccco2)cc1 | 8.91 µM (active) | – |
| O=C(CSc1ccc([N+](=O)[O-])cn1)Nc1ccc(N2CCOCC2)cc1 | inactive | – |
| CCNC(=O)COC(=O)CCNC(=O)c1cccc(C)c1 | inactive | – |
| CC(C)Oc1ccc(Cc2n[nH]c(=S)n2Cc2ccccc2)cc1Cl | inactive | – |
| CCc1nnc(NS(=O)(=O)c2ccc(NC(=S)NC(=O)/C=C/c3cccs3)cc2)s1 | 12.6 µM (active) | – |
| O=C(COC(=O)c1cc(S(=O)(=O)N2CCCCC2)ccc1Cl)NCc1ccco1 | inactive | – |
| CC(/C=C/C1(O)C(C)CC(=O)CC1(C)C)OC1OC(CO)C(O)C(O)C1O (configuration not stated) | inactive | – |
| CC(C)Oc1ccc(CCc2nnc(SCC(=O)O)n2-c2ccccc2)cc1 | inactive | – |
| CCOC(=O)c1nn(-c2cccc(C)c2)cc1C(=O)c1ccccc1 | 5.01 µM (active) | – |
| O=S(=O)(c1cccc(C(F)(F)F)c1)N1CCN(c2cnccn2)CC1 | inactive | – |
| O=C(NCc1ccco1)c1ccc(NS(=O)(=O)c2cccc([N+](=O)[O-])c2)cc1 | inactive | – |
| CCCCCCCC1=Cc2ccc(F)cc2C(C(C(=O)OC)C(=O)OC)N1C(=O)OC (configuration not stated) | inactive | – |
| O=C(O)c1cccc(S(=O)(=O)NCCO)c1 | – | -6.88% [at 13.5 µM] |
| O=[N+]([O-])c1ccccc1N/N=C1\CCc2ccccc21 | inactive | – |
| Cc1nc2ccccc2n1CC(=O)N/N=C/c1cccnc1 | inactive | – |
| Cc1cccc(NC(=O)c2cccc(C(F)(F)F)c2)c1 | inactive | – |
| Cn1c(CNc2nc(-c3ccccc3)cs2)nnc1SCC(=O)c1ccccc1 | inactive | – |
| O=C(/C=C/c1ccc(OCc2c(F)cccc2Cl)cc1)N1CCOCC1 | inactive | – |
| CCOc1ccc(NS(=O)(=O)c2ccc(OCC(=O)NCCCOC)cc2)cc1 | inactive | – |
| O=C(Nc1ccccc1)N1CCN(C(=O)Nc2ccccc2)CC1 | inactive | – |
| COC(=O)Nc1c(C)n(C)n(-c2ccccc2)c1=O | inactive | – |
| COc1cc(/C=C2/C(=O)ON=C2C)ccc1OCc1cccc(F)c1 | 10 µM (active) | – |
| O=C(CC(NS(=O)(=O)c1ccc(Cl)cc1)c1ccco1)NC1CCCC1 (configuration not stated) | inactive | – |
